# Shown are actives, neighbours in structure and some others; about 3.4% of the full set was active somewhere.
# TMEM16A inh: mouse TMEM16A channel inhibition, primary screen; Q8BHY3; 310,000 compounds, 1.2% hits; normalized B-score (activity score, 25-100; higher = stronger inhibition) at 10 µM; AID 588511; HEK293 TMEM16A/YFP iodide influx fluorescence, ionomycin;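 active = ratio plate-corrected score three or more library SD toward inhibition, starting fluorescence score within five deviations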;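 also: score derived from kinetic fluorescence span divided by baseline fluorescence per well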
# NTR1 ag: agonists of human neurotensin receptor NTR1; P30989; NTR1-U2OS beta-arrestin-GFP spot imaging, agonist mode; activation, % at 20 µM; 330,000 compounds, 0.17% hits;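 active = activation at or above 40% of the spot to cytoplasm intensity ratio, with at least 20 cells analyzed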;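 also: 0% = DMSO without peptide and 100% = 100 nM NTR1 peptide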
# MEKK2wt PB1 HTS: raises or lowers MEK5 binding to wildtype human MEKK2 PB1 domain; binding response (% of control), % at 10 µM; 290,000 compounds, 1.1% hits; Q9Y2U5; bead flow cytometry, Alexa488-MEK5 binding to MEKK2 WT; actives lie on both sides; in the data active = binding response below about 67% or above about 130%
# MEKK3 PB1 HTS: modulators (inhibitors or enhancers) of MEK5 binding to human MEKK3 PB1 domain; Q99759; bead-based flow cytometry, Alexa488-MEK5 binding to MEKK3; actives lie on both sides; 0 = blocked by unlabeled MEK5, 100 = vehicle; binding response (% of control), % at 10 µM; 290,000 compounds, 1.4% hits; AID 1529;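 active = binding response more than 3 SD above or below the average of its plate-row segment, actives on both sides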;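 also: Alexa488 bead fluorescence after subtracting the streptavidin-only scavenger bead signal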
# Target sequence (Q99759 whole entry, looked up, the tested form may be a part): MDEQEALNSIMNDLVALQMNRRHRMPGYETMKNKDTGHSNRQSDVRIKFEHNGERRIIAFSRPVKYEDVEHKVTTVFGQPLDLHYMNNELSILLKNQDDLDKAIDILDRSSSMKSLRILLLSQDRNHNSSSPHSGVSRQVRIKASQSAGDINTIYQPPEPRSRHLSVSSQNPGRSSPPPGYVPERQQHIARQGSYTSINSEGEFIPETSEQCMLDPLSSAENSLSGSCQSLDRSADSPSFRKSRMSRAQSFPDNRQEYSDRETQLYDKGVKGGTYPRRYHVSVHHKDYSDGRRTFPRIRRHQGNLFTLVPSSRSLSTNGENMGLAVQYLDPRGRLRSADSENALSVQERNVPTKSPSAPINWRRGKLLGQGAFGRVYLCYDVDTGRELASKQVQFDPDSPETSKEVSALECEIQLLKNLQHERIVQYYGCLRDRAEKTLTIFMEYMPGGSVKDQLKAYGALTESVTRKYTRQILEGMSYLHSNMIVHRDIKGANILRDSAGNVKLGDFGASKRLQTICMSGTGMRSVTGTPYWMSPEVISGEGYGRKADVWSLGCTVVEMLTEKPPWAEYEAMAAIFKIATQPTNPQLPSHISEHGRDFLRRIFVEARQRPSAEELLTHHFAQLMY
# MEKK2mut PB1 HTS: signal of MEK5 binding to mutant human MEKK2 PB1 domain; bead flow cytometry, Alexa488-MEK5 binding to MEKK2 mutant; percent response, % at 10 µM; 290,000 compounds, 0.35% hits; in the data active = percent response above about 24%, passing the limit was not always enough
# TMEM16A act: activators or potentiators of mouse TMEM16A chloride channel | 340,000 compounds, 0.3% hits | B-score at 10 µM | HEK293 TMEM16A/YFP-H148Q/I152L, iodide quench fluorescence; active compounds read low;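 active = fluorescence-ratio B-score plate-corrected deviation score at least 3 library SD below zero, with starting fluorescence score within 5 deviations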;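 also: channel opened by trigger with iodide after compound preincubation; score built on the fluorescence ratio of max minus min over baseline; more negative score means more quench and so TMEM16A activation or potentiation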
# * marks the source's active call; other numbers are inactive results; i = inactive; . = no result given; [ ] = dose if it differs, or a comment.
SMILES,TMEM16A inh,NTR1 ag,MEKK2wt PB1 HTS,MEKK3 PB1 HTS,MEKK2mut PB1 HTS,TMEM16A act
CCn1nc(C)c(CN2CCC(C(=O)Nc3cccc(-c4cccc(F)c4)c3)CC2)c1C,i,0,136*,106,25*,i
COc1ccc(C(=O)NCC(=O)N2CCC(Cc3ccccc3)CC2)cc1OC,.,-1,.,.,.,i
O=C(On1c(-c2ccccc2)nc2ccccc2c1=O)c1ccco1,100*,1,91,101,-1,i
CC(Oc1ccccc1)c1ccnn1S(C)(=O)=O (centres undefined),i,1,113,107,7,i
COc1ccc(NC(=O)CC2Nc3cc(C)c(C)cc3NC2=O)c([N+](=O)[O-])c1 (centres undefined),i,0,98,103,0,-5*
COCCCNC(=O)CCNS(=O)(=O)c1ccc(C)cc1,25*,0,101,104,0,i
COc1cc(NC(=O)c2ccnn2C)c(OC)cc1Cl,i,-2,110,107,4,i
Cc1cccc(N2CC(c3nc4ccccc4[nH]3)CC2=O)c1 (centres undefined),i,-1,104,105,4,i
Cc1ccc(CN2CCN(c3cccc4[nH]ccc34)CC2)cc1,i,-1,116,111,12,i
Cc1ccc(S(=O)(=O)NCCC(=O)N2CCCC(C)C2)cc1 (centres undefined),i,1,.,.,.,i
Cc1cc2cc(CNC(=O)Cc3ccc([N+](=O)[O-])cc3)ccc2n1C,i,0,88,92,-9,i
CC1CN(C(=O)c2ccc(Br)c(S(=O)(=O)N3CCOCC3)c2)CC(C)O1 (centres undefined),.,-2,.,.,.,i
CCCn1c(CC)nc([N+](=O)[O-])c1Sc1ccc(C)cc1,i,-1,104,103,4,i
O=C(COC(=O)C1(c2ccc(Cl)cc2)CCCC1)Nc1ncc(C(F)(F)F)cc1Cl,100*,4,104,99,2,i
O=C(NCc1cccc(Cl)c1)c1ccc(CS(=O)Cc2ccc(Cl)cc2)o1 (centres undefined),i,2,98,102,-2,i
O=C(O)CN1CCN(c2ncc(C(F)(F)F)cc2Cl)CC1,i,3,85,83,-12,i
Cc1ccc(S(=O)(=O)Nc2ccccc2-c2ccccc2NS(=O)(=O)c2ccc(C)cc2)cc1,100*,24,98,98,-8,i
CCCCCc1nc2sc3c(c2c(=O)n1NC(=O)c1ccc([N+](=O)[O-])cc1)CC(C)(C)OC3,25*,3,98,98,-1,i
CC(=O)c1cn(CC(=O)NCC2CCCO2)c2ccccc12 (centres undefined),i,-2,113,107,3,-4.8*
COc1cccc(/C=C2\Oc3cc(OCC(=O)N4CCCC4)ccc3C2=O)c1OC,i,3,103,104,0,-38*
COc1ccc(-c2nnc(C)c3nocc23)cc1,i,0,101,104,4,i
O=[N+]([O-])c1ccc(N=Nc2c(Cl)cc(O)cc2Cl)cc1,100*,.,99,107,5,-5.2*
Cc1cc(Nc2ccc(Cl)cc2)nc(NCc2ccccc2)n1,i,18,159*,110,12,i
COc1ccccc1N(CC(=O)NCCSCc1ccccc1)S(=O)(=O)c1ccc(C)cc1,25*,9,102,102,0,i
COc1cccc(NC(=O)COC(=O)C2CC2)c1,.,-2,.,.,.,i
CC(C)(C)N(Cc1ccccc1)C(=O)COC(=O)C1CCCCC1,.,1,.,.,.,i
O=CN1Cc2ccccc2-c2ccccc2C1,i,-2,103,103,-2,i
CC(CCc1ccccc1)NC(=O)CC(C)c1ccccc1 (centres undefined),i,0,104,105,1,i
CCOCCCNc1nc2c(C)cccn2c(=O)c1/C=C1\SC(=S)N(C(C)CC)C1=O (centres undefined),i,16,.,28*[inhibitor],127*,i
COc1ncnc(OC)c1S(=O)(=O)Nc1ccc(C(F)(F)F)cc1,i,-1,105,105,3,i
